# Data taken from paper PMC13083723 (Patterns, 2026).
# The campaign covered roughly 5,400 compounds. About 190 (3.5%) showed an effect of 50% or more. Shown is part of a subset that was picked to be rich in strong results.
# System: Vero-E6
# Assay: primary screen, phospholipidosis by LipidTOX staining; higher = more effect of the substance
# Conditions: 10 µM
# Summary of the method: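 Drug-induced phospholipidosis detected with HCS LipidTOX Red reagent in Vero-E6 cells. Compounds tested at 10 μM, with amiodarone (10 μM) as positive control and DMSO (0.1 v/v %) as vehicle.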
row,Compound,result_ITMP [%]
1,Cn1nc(C(C)(C)C)cc1C(=O)N[C@@H](Cc1cccc(Cl)c1)C(=O)NCC#N,-8.49
2,C[C@H]1[C@H](C)CC[C@]2(C(=O)O)CC[C@]3(C)C(=CC[C@@H]4[C@@]5(C)CC[C@H](O)C(C)(C)[C@@H]5CC[C@]43C)[C@H]12,-0.84
3,CC[C@@H](C)C[C@@H](C)CCCCCCCCC(=O)N[C@H]1C[C@@H](O)[C@@H](NCCN)NC(=O)[C@@H]2[C@@H](O)CCN2C(=O)[C@H]([C@H](O)CCN)NC(=O)[C@H]([C@H](O)[C@@H](O)c2ccc(O)cc2)NC(=O)[C@@H]2C[C@@H](O)CN2C(=O)[C@H]([C@@H](C)O)NC1=O,-8.5
4,C=C1/C(=C\C=C2/CCC[C@]3(C)[C@@H]([C@H](C)/C=C/C=C/C(O)(CC)CC)CC[C@@H]23)C[C@@H](O)C[C@@H]1O,-2.42
5,CC(=O)N[C@H]1[C@H]([C@H](O)[C@H](O)CO)OC(C(=O)O)=C[C@@H]1NC(=N)N,-15.8
6,NCC(O)(CS(=O)(=O)O)c1ccc(Cl)cc1 (stereo not drawn),-4.58
7,CCOc1cc2ncc(C#N)c(Nc3ccc(F)c(Cl)c3)c2cc1NC(=O)/C=C/CN(C)C,73.9
8,CN1CCN(C(=O)CN[C@@H]2C[C@H]2c2ccc(OCc3ccccc3)cc2)CC1,87.7
9,CCC(=O)O[C@@H]1CC(=O)O[C@H](C)C/C=C/C=C/[C@H](OC(C)=O)[C@H](C)C[C@H](CC=O)[C@H](O[C@@H]2O[C@H](C)[C@@H](O[C@H]3C[C@@](C)(OC(C)=O)[C@@H](OC(=O)CC)[C@H](C)O3)[C@H](N(C)C)[C@H]2O)[C@H]1OC,7.16
10,Cc1cccn2c(=O)c(-c3nn[n-]n3)cnc12,-2.44
11,CN(c1nccc(=O)[nH]1)C1CCN(c2nc3ccccc3n2Cc2ccc(F)cc2)CC1,0.52
12,O=C([O-])CCCCCCCCC(=O)[O-],-5.98
13,CN(C)CCCn1cc(C2=C(c3c[nH]c4ccccc34)C(=O)NC2=O)c2ccccc21,-0.11
14,CCCCCS(=O)(=O)CCCCCCCCCCn1c(-c2ccc(O)cc2)c(C)c2cc(O)ccc21,-3.27
15,CCCCc1oc2ccc(NS(C)(=O)=O)cc2c1C(=O)c1ccc(OCCCN(CCCC)CCCC)cc1,74.9
16,CN1CCN(Cc2ccc(Nc3ncc(Cl)c(Nc4ccccc4S(=O)(=O)N(C)C)n3)cc2)CC1,1.65
17,C/N=C(/NS(=O)(=O)c1ccc(Cl)cc1)N1CC(c2ccccc2)C(c2ccc(Cl)cc2)=N1 (racemic),-1.59
18,COc1cc(C(=O)N2CCC(N3CCN(C)CC3)CC2)ccc1Nc1ncc2c(n1)N(C)c1ccccc1C(=O)N2C,37.9
19,COc1ccccc1N1CCN(CCCCN2C(=O)c3ccccc3C2=O)CC1,-0.85
20,Oc1ccnc(S)n1,-2.88
21,CCN(CC)CCOC(=O)C1(c2ccccc2)CCCC1,2.32
22,COc1cccc2c1C(=O)c1c(O)c3c(c(O)c1C2=O)C[C@@](O)(C(=O)CO)C[C@@H]3OC1C[C@H](N2CCO[C@H](OC)C2)C(O)[C@H](C)O1 (stereo partly drawn),0.2
23,CC(C)NCC(O)COc1ccc(CC(N)=O)cc1 (stereo not drawn) [R4A_0002533_001 / SPE_K44993696],-2.42
24,O=C([O-])c1cc2cc(Cc3cccnc3)ccc2o1,-0.95

row,Compound,result_ITMP [%]
1,Cc1ccc(OC[C@@H](O)[C@H](C)NC(C)C)c2c1CCC2 (racemic),10.4
2,COC(=O)C(c1ccccc1)C1CCCCN1 (stereo not drawn),10.3
3,COc1cc(OC)cc(N(CCNC(C)C)c2ccc3ncc(-c4cnn(C)c4)nc3c2)c1,55.2
4,O=C(N[C@H]1CN2CCC1CC2)c1cc2cccc(Cl)c2s1,100
5,CC1(C)CCC(C)(C)c2c1cc(C(=O)Nc1cc(F)c(C(=O)O)c(F)c1)c(O)c2Cl,-2.47
6,O=C([O-])CCCc1ccccc1,0.94
7,CNCc1ccc(C)c(NC(=O)c2ccc(Nc3nc(-c4ccccc4)c4ccccc4n3)cc2)c1,67.4
8,Cc1c[nH]c(=O)n(CCCN2CCN(c3ccccc3OCC(F)(F)F)CC2)c1=O,-1.42
9,CCCCCCCCCCCCCC(=O)[O-].CCCCCCCCCCCCCC(=O)[O-].NC1CCCCC1N.[Pt+2],0.26
10,C[C@H]1O[C@@H](O[C@H]2CC[C@@]3(C)[C@H](CC[C@@H]4[C@@H]3C[C@@H](O)[C@]3(C)[C@@H](C5=CC(=O)OC5)CC[C@]43O)C2)C[C@H](O)[C@@H]1O[C@H]1C[C@H](O)[C@H](O[C@H]2C[C@H](O)[C@H](O[C@@H]3O[C@H](CO)[C@@H](O)[C@H](O)[C@H]3O)[C@@H](C)O2)[C@@H](C)O1,-9.7
11,COc1cc(N2CCC(N)CC2)ccc1Nc1ncc(Cl)c(-c2c[nH]c3ccccc23)n1,15.8
12,C[C@H](CCC(=O)O)[C@H]1CC[C@H]2[C@@H]3C[C@H](O)[C@@H]4C[C@H](O)CC[C@]4(C)[C@H]3CC[C@]12C,1.59
13,CO[C@@]1(NC(=O)Cc2cccs2)C(=O)N2C(C(=O)[O-])=C(COC(N)=O)CS[C@@H]21,-2.27
14,CC(C)c1cc2c(cc1S(=O)(=O)O)[C@@]1(C)CCC[C@@](C)(C(=O)O)[C@@H]1CC2,-4.65
15,Cc1cc(-c2cc(O)ccc2Cl)cc2nnc(Nc3ccc(OCCN4CCCC4)cc3)nc12,-2.38
16,CN(C(=O)Cc1ccccc1)C(CN1CCCC1)c1ccccc1 (stereo not drawn),6.1
17,Nc1nc(=O)c2c([nH]1)NC[C@H](CNc1ccc(C(=O)N[C@@H](CCC(=O)[O-])C(=O)[O-])cc1)N2C=O,-7.53
18,OC(CN1CCNCC1)Cn1c2ccc(Br)cc2c2cc(Br)ccc21 (stereo not drawn),123
19,COc1cc2c(Nc3ccc(Cl)c(Cl)c3F)ncnc2cc1OC[C@@H]1C[C@@H]2CN(C)C[C@@H]2C1,55.5
20,O=C([O-])[C@@H](O)[C@@H](O)[C@H](O)[C@@H](O)C(=O)[O-],-1.82
21,COc1cc(C(=O)NC2CCN(C)CC2)c(F)cc1Nc1ncc2c(n1)N(C1CCCC1)CC(F)(F)C(=O)N2C,69.4
22,COc1cc2c(cc1F)C(c1ccccc1Cl)=NC1=C(C)NNC1=N2,-1.52
23,C[C@@H]([C@H](O)c1ccc(O)cc1)N1CCC(Cc2ccccc2)CC1.C[C@H]([C@@H](O)c1ccc(O)cc1)N1CCC(Cc2ccccc2)CC1,8.99
24,CC(C)(C)C(=O)CN1C(=O)[C@H](NC(=O)Nc2cccc(C(=O)O)c2)CN(C2CCCCC2)c2ccccc21,-0.97
